The full list was thinned out, with hits kept by preference.
PglD DTNB – blocks C. jejuni PglD acetyltransferase activity. purified PglD enzyme, DTNB colorimetric CoA detection. inhibition, % at 12.5 µM. 360,000 compounds, 0.098% hits. AID 602405; in the data active = inhibition above about 16%, passing the limit was not always enough
Glyco luc inh – N-linked glycosylation inhibition | D54 ERlucT glycosylation luciferase reporter, 24 h; percent of 100 nM tunicamycin response | reporter increase, % at 12.5 µM | 360,000 compounds, 0.23% hits | AID 588692;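 active = mean luciferase reporter signal, scaled so untreated is 0 and the glycosylation-blocking control 100, at or above a set limit in every replicate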;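 also: luciferase carries N-glycosylation sites so blocking glycosylation raises the light; 0% = median of neutral control wells and 100% = median of 100 nM tunicamycin wells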
DENV2 CPE rescue – inhibitors of DENV2 cytopathic effect; DENV2-infected cells, cytopathic effect rescue, plate reader; CPE inhibition, % at 9.99 µM; 350,000 compounds, 1.7% hits; AID 651640; in the data active = CPE inhibition above about 20%, passing the limit was not always enough; tested in BHK-21 cells;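 also: 0% = median of neutral control wells and 100% = median of positive control wells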
Rtt109 Vps75 – inhibitors of Candida albicans Rtt109/Vps75 histone acetyltransferase; Q5AAJ8; purified Rtt109/Vps75, ThioGlo CoA-SH fluorescence, 4 h; 330,000 compounds, 0.16% hits; inhibition, % at 34.9 µM; AID 540336;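 active = inhibition of at least 50% in every replicate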
Target sequence (Q5AAJ8 whole entry, looked up): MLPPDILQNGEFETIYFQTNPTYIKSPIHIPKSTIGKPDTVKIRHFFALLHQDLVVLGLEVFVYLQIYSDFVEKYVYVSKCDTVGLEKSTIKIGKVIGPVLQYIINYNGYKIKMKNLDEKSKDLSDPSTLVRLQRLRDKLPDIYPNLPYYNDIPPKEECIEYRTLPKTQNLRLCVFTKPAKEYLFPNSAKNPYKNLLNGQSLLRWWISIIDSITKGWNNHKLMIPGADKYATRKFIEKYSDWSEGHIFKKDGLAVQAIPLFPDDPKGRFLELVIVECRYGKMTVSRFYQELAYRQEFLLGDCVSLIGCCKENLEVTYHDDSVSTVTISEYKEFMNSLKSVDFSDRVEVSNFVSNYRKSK
The depositor's hits bear a star; ? = inconclusive; nt = no result shown.

SMILES | PglD DTNB | Glyco luc inh | DENV2 CPE rescue | Rtt109 Vps75
CO[C@H]1CN(C)C(=O)c2cc(NC(=O)C3CCCC3)ccc2OC[C@@H](C)N(CCC(F)(F)F)C[C@H]1C | -2 | nt | 15 | nt
CC[n+]1c(C)sc2cc(C)ccc21 | 1 | 3 | 3 | 85*
CCCCn1c(SCC(=O)Nc2ccc3c(c2)OCCO3)nnc1C(CC)N(C)C (centres undefined) | -3 | -1 | -2 | -6
C[C@@H](NC(=O)C[C@@H]1C[C@H]2c3cc(NC(=O)CC4CC4)ccc3O[C@H]2[C@@H](CO)O1)c1ccccc1 | -3 | nt | 0 | nt
C[C@@H]1CN([C@H](C)CO)S(=O)(=O)c2ccc(C#Cc3ccccc3)cc2O[C@H]1CN(C)C(=O)CN(C)C | -3 | nt | 24* | nt
O=C1CCCC2=C1C1(CCCC1)N=C(Nc1nc3ccccc3o1)N2 | 1 | 14 | 1 | nt
COc1ccc(S(=O)(=O)N2CC[C@@H]3[C@H]2c2cc(-c4ccccc4F)ccc2N(C)[C@H]3CO)cc1 | 1 | nt | 26* | nt
COc1ccc(NC(=O)N2[C@@H]3CNC[C@H]2C3c2ccc(/C=C/c3ccccc3)cc2)cc1 (some centres undefined) | nt | nt | 25* | nt
CN(CC(=O)Nc1ccc(Cl)cc1)C(=O)CCc1nc2sc3c(c2c(=O)[nH]1)CCCC3 | -5 | -4 | 31* | -6
COc1ccc(S(=O)(=O)Nc2ccc3c(c2)C(=O)N([C@@H](C)CO)C[C@H](C)[C@@H](CN(C)C(=O)Nc2ccc(F)cc2)OCCCC[C@@H](C)O3)cc1 | 5 | nt | 18 | nt
O=C(Nc1ccc(F)cc1)N[C@H]1CC[C@@H](CCn2cc(-c3ccc(F)cc3)nn2)O[C@H]1CO | -3 | nt | -9 | nt
COc1ccc(CN(C)C[C@H]2OCCCC[C@H](C)Oc3ccc(NC(=O)Cc4ccccc4)cc3C(=O)N([C@H](C)CO)C[C@H]2C)cc1 | 4 | nt | 8 | nt
COc1ccc(CN2CC3(CCN(Cc4ccccn4)CC3)c3c(n(C)c4cc(OC)ccc34)[C@@H]2CO)cc1 | nt | nt | 0 | nt
CN(C)CCCN1c2ccccc2Sc2ccc3ccccc3c21 | nt | 0 | 43* | 10
NC(=O)c1cc(C(=O)c2ccc(Cl)cc2Cl)c[nH]1 | nt | -10 | 33* | 6
N#Cc1ccc(-c2ccc3c(c2)[C@@H]2[C@@H](CCN2S(=O)(=O)c2ccccc2F)[C@H](CO)N3)cc1 | -1 | nt | 6 | nt
C[C@H](O)C#Cc1ccc([C@H]2[C@@H](CO)N3CCCCN(C(=O)Nc4ccccc4)C[C@@H]23)cc1 | 1 | nt | 23* | nt
C[C@@H]1CN([C@H](C)CO)S(=O)(=O)c2ccc(C3=CCCCC3)cc2O[C@@H]1CN(C)S(=O)(=O)c1ccc(F)cc1 | -3 | nt | 23* | nt
COc1ccc2nc(-c3ccco3)c(-c3ccco3)nc2c1 | 3 | 33* | -2 | -2
CO[C@H]1CN(C)C(=O)c2cc(NS(=O)(=O)c3ccc(Cl)cc3)ccc2OC[C@H](C)NC[C@H]1C | 1 | nt | 9 | nt
C[C@H]1CN([C@@H](C)CO)C(=O)c2cccc(NC(=O)c3ccc(-c4nccs4)cc3)c2O[C@@H]1CN(C)S(=O)(=O)c1cn(C)cn1 | 0 | nt | ? | nt
COCC#Cc1ccc2c(c1)O[C@H](CN(C)Cc1ccncc1)[C@@H](C)CN([C@@H](C)CO)S2(=O)=O | -1 | nt | 3 | nt
COC(=O)[C@]1(Cc2ccccc2)N[C@H](CN(C)C(=O)Nc2ccc(Cl)cc2)[C@@H]2C(=O)N(Cc3ccccc3)C(=O)[C@@H]21 | 4 | 3 | 22* | -1
C[C@@H]1CN([C@@H](C)CO)C(=O)c2cc(NC(=O)c3ccncc3)ccc2O[C@@H](C)CCCCO[C@H]1CN(C)S(C)(=O)=O | -3 | nt | 9 | nt
C[C@@H]1CCCCO[C@@H](CN(C)S(=O)(=O)c2cn(C)cn2)[C@@H](C)CN([C@H](C)CO)C(=O)c2cc(NS(=O)(=O)c3ccc(Cl)cc3)ccc2O1 | 8 | nt | 37* | nt
SMILES | PglD DTNB | Glyco luc inh | DENV2 CPE rescue | Rtt109 Vps75
C[C@H]1CN([C@@H](C)CO)C(=O)c2cc(NC(=O)CCC(F)(F)F)ccc2O[C@H]1CN(C)C(=O)Nc1ccc(C(F)(F)F)cc1 | -2 | nt | -1 | nt
C/C=C/c1ccc2c(c1)O[C@H](CN(C)C(=O)CN(C)C)[C@@H](C)CN([C@H](C)CO)S2(=O)=O | 0 | nt | 7 | nt
CNC[C@@H]1OCCCC[C@H](C)Oc2ccc(NS(=O)(=O)c3c(C)noc3C)cc2C(=O)N([C@@H](C)CO)C[C@@H]1C | 2 | nt | 132* | nt
O=C(NCc1ccccc1)[C@@H]1[C@@H](CO)[C@@H]2Cn3c(cccc3=O)[C@@H]2N1Cc1ccccc1F | 0 | nt | 23* | nt
O=S(=O)(N[C@@H]1CCCN(Cc2ccc(OCCO)cc2)C1)c1cccc2cccnc12 | 1 | nt | -8 | nt
Cc1ccc(C(=O)NCCNC(=O)COc2ccc(C)c(C)c2)cn1 | -167 | 2 | -1 | nt
COc1ccc(S(=O)(=O)N(CC(C)C)CC(C)C)c2cccnc12 | -3 | -2 | 57* | -5
CCCNC(=O)N1CC2(CN(C)C2)c2c([nH]c3cc(OC)ccc23)[C@@H]1CO | nt | nt | 5 | nt
CCCCNC(=O)C1C(c2ccc(C(F)(F)F)cc2)=Nc2ccccc2N1C(=O)c1cccc2ccccc12 (centres undefined) | nt | nt | 28* | nt
COCCCNc1oc(-c2ccccc2F)nc1C#N | 4 | -1 | 25* | -2
COc1cc(OC)cc(C(=O)Nc2ccc(N3CCN(C(=O)c4cccs4)CC3)cc2)c1 | 4 | 13 | 53* | -9
Cc1noc(C)c1NC(=O)N(C)C[C@H]1Oc2c(NC(=O)Nc3ccc(C(F)(F)F)cc3)cccc2C(=O)N([C@@H](C)CO)C[C@@H]1C | -2 | nt | 27* | nt
O=C1c2ccccc2C(=O)c2c(NCCCN(CCO)CCO)cccc21 | nt | 116* | 2 | 13
CCN(CC)S(=O)(=O)c1ccc(N2CCOCC2)c(NC(=O)c2ccccc2)c1 | nt | -1 | 26* | 0
O=C(CN1CCOCC1)NCC[C@H]1CC[C@@H](NC(=O)Nc2ccc(F)cc2)[C@H](CO)O1 | -2 | nt | 4 | nt
COc1ccc(S(=O)(=O)Nc2ccc3c(c2)C(=O)N([C@H](C)CO)C[C@H](C)[C@H](CN(C)C(=O)NC(C)C)OCCCC[C@H](C)O3)cc1 | 1 | nt | -7 | nt
C[C@@H]1CN([C@@H](C)CO)C(=O)c2cc(NC(=O)Nc3ccc4c(c3)OCO4)ccc2O[C@@H]1CN(C)C(=O)Nc1ccc(F)cc1 | -4 | nt | 19 | nt
Cc1ccc(O)c(C(=O)C=Cc2ccccc2)c1 | nt | 30* | 7 | 0
Cc1nn(C)cc1NC(=O)C[C@H]1CC[C@H]2[C@@H](COc3ccc(NC(=O)NC(C)C)cc3C(=O)N2C)O1 | 4 | nt | ? | nt
COC(=O)c1ccc2nc(-c3ccco3)c(Cc3ccsc3)n2c1 | nt | nt | 68* | nt
COc1ccc(S(=O)(=O)N(C)C[C@H]2OCCCC[C@H](C)Oc3ccc(NS(=O)(=O)c4c(C)noc4C)cc3C(=O)N([C@H](C)CO)C[C@@H]2C)cc1 | 0 | nt | 5 | nt
C[C@@H]1CCCCO[C@H](CN(C)C(=O)c2ccncc2)[C@H](C)CN([C@H](C)CO)C(=O)c2cc(NC(=O)CCC(F)(F)F)ccc2O1 | -3 | nt | 74* | nt
CCN(C[C@H]1N[C@@](CC)(C(=O)OC)[C@H]2C(=O)N(Cc3ccccc3)C(=O)[C@@H]12)C(=O)COc1ccccc1 | -1 | 1 | 66* | 2
COc1ccc2c(c1)[C@H]1[C@H](CO2)[C@H](c2ccccc2)[C@]2(C)C(=O)Nc3ccc(F)cc3C(=O)N12 | 9 | 51* | ? | 0
C[C@@H]1CCCCO[C@H](CN(C)C(=O)NC2CCCCC2)[C@@H](C)CN([C@@H](C)CO)C(=O)c2cc(NC(=O)NC3CCCCC3)ccc2O1 | 5 | nt | 47* | nt
